Bioassay records (PubChem BioAssay)
This is a sample that favours compounds with a hit; in the whole collection about 3.9% have one here.
BoNT-A LC inh2: BoNT/A light chain protease inhibitors, primary screen, biochemical, flow cytometry, MLPCN library; actives 0.17% (n = 360,000); Botulinum neurotoxin type A light chain protease (Clostridium botulinum A str. ATCC 3502); inhibition, % at 10 µM; multiplex microsphere protease substrate cleavage
Autofluor counter: counter-screen for toxin protease inhibitors: compound fluorescence. compound autofluorescence counterscreen, microsphere flow cytometry; hits give high values. actives 3.1% (n = 360,000). AID 624483. fluorescence intensity (test concentration not listed); in the data active means fluorescence intensity above about 16000; inconclusive means no clear call, values can overlap the other calls
Vc quorum ag: inducers of Vibrio cholerae quorum light production without autoinducers, primary screen, BH1578 luxS cqsA deficient, single point; actives 0.16% (n = 350,000); activation, % at 18.7 µM; V. cholerae BH1578 lux reporter, luminescence, 6 h; in the data active means activation mostly above about 9.7%, no sharp cut-off; inconclusive means no clear call, values can overlap the other calls; inactive means mostly below about 3.7%
Anthrax LF inh2: Bacillus anthracis LF protease inhibitors, primary screen, biochemical, multiplex microsphere, MLPCN library. Lethal factor (Bacillus anthracis), P15917. multiplex microsphere protease cleavage assay. inhibition, % at 10 µM. actives 0.12% (n = 360,000). AID 588501, 2011
BoNT F protease: BoNT/F light chain protease inhibitors, primary screen, biochemical, flow cytometry, MLPCN library. Botulinum neurotoxin type F light chain protease (Clostridium botulinum). actives 0.22% (n = 360,000). AID 588497, 2011. Multiplex microsphere protease cleavage assay. inhibition, % at 10 µM; in the data active means inhibition above about 35%, passing the limit was not always enough; inconclusive means no clear call, values can overlap the other calls
MazF activator: activators of E. coli MazEF toxin-antitoxin RNase, primary screen, biochemical, fluorescence, uHTS. activation, % at 20 µM. Endoribonuclease toxin MazF (Escherichia coli (strain K12)), P0AE70. AID 504720, 2011. actives 0.32% (n = 350,000). FAM/BHQ RNA-DNA oligo cleavage fluorescence, 5 h; in the data active means activation above about 50%
Target sequence (P0AE70 whole entry, looked up): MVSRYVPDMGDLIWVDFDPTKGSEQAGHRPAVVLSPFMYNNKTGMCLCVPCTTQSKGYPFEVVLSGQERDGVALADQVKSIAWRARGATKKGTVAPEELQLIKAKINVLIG
Of the large screens only hits and unclear results are named; the others gave an inactive call. Unless noted, no stated cut-off is given here; in the data, active means inhibition above about 30%; inconclusive means no clear call, values can overlap the other calls; inactive means below that.

Nc1nnc(Cc2c[nH]c3ccccc23)s1	Autofluor counter 23973
CC(C)Nc1cc(C(F)(F)F)nc(-c2ccccn2)n1	Autofluor counter 20659
c1coc(CNc2c3c(nc4ncnn24)CCC3)c1	Autofluor counter 20732
COc1ccccc1C(=O)NCCC(=O)N(C)CC(=O)Nc1c(Cl)cccc1Cl	none
O=C1CC(c2ccc(S(=O)(=O)NCCOc3ccccc3)cc2)CN1 (stereo not given)	Autofluor counter 21883
Cc1cc(Cl)c(S(=O)(=O)Nc2ccon2)cc1OCC(=O)NC1CCCCC1	none
Cc1cc(C)n2nc(S(=O)(=O)N(C)Cc3ccccc3)nc2n1	BoNT-A LC inh2 inconclusive, Autofluor counter 19864
CCCc1cc(Nc2cccc(OC)c2)n2ncnc2n1	Autofluor counter 23259
CCOc1ccc(NCc2nnc(SCC(=O)Nc3nc(-c4ccccc4)cs3)n2-c2ccccc2)cc1	none
O=C(c1cccc(Br)c1)N1CCCC1	BoNT-A LC inh2 inconclusive, Autofluor counter 23116
Cc1ccc(-n2nnnc2SCC(=O)Nc2cc(C)on2)c(C)c1	none
Cc1ccc(S(=O)(=O)Cc2ccc(C(=O)N3CCCC3)o2)cc1	none
CCCSc1nnc(CSc2nc3ccccc3s2)n1-c1ccccc1	Autofluor counter 17205
CCCCOc1cccc(-c2nnc(N)s2)c1	none
O=S(=O)(c1cccc2cccnc12)N1CCOCC1	Autofluor counter 23370
Cc1cc(C)nc(N2CCC(C(=O)NC3CCCc4ccccc43)CC2)n1 (stereo not given)	Autofluor counter 19820
CCOC(=O)c1cnn2c(C(F)(F)F)cc(-c3ccco3)nc12	none
CC(NC(=O)C1CCN(C(=O)[C@@H]2Cc3ccccc3CN2)CC1)c1ccccc1 (stereo not given in full)	none
Cc1ccc(OC(C)C(=O)N2CCCc3ccccc32)cc1 (stereo not given)	BoNT-A LC inh2 inconclusive, Autofluor counter 17127
Cc1cc(NS(=O)(=O)c2ccc(NC(=O)c3cc4cc(Br)ccc4oc3=O)cc2)no1	none
COc1ccc(NC(=S)Nc2cccc(S(=O)(=O)N3CCCCC3)c2)cc1	none
CCOC(=O)c1c(CN2CCN(C)CC2)oc2ccc(OC)cc12	none
CS(=O)(=O)N1CCN(c2ccccc2NC(=O)c2cc(Br)ccc2Cl)CC1	none
Cc1ccc(S(=O)(=O)N2CCCN(S(=O)(=O)c3ccc(C)c(C)c3)CC2)cc1C	Autofluor counter 16751
CC1(C(=O)Nc2cnc3ccccc3c2)CCN1C(=O)c1ccccc1CCc1ccccc1 (stereo not given)	none (no result: MazF activator)
O=c1c(-c2ccc(Cl)cc2)coc2c(CN3CCOCC3)c(O)ccc12	none
Cn1c(SCC(=O)NNC(=O)Cc2ccccc2)nnc1-c1ccccc1	Vc quorum ag 30.6
CCOc1ccc(N=C(NC#N)SCC(=O)NC2CC2)cc1	BoNT-A LC inh2 inconclusive, Autofluor counter 23167
O=C(Cc1coc2ccc3ccccc3c12)NCc1ccccc1	Autofluor counter 20707
O=c1[nH]c(=O)n(Cc2ccco2)c2c1C(C(F)(F)F)(C(F)(F)F)N=C(C1CCCCC1)N2	Autofluor counter 20476
COc1ccc(O)c(C2=Nc3ccccc3N=C(c3ccccc3)C2)c1	none
COC[C@H]1CCCN1c1ccc2c(c1)O[C@@H](COCc1ccccc1)CN([C@H](C)c1ccccc1)S2(=O)=O	none (no result: Vc quorum ag, MazF activator)
CCCCCOc1ccc(C(=O)Nc2ccc(S(=O)(=O)Nc3cc(C)on3)cc2)cc1	none
COc1ccc(NC(=O)c2oc3ccccc3c2NC(=O)c2ccco2)c(OC)c1	Autofluor counter 23875
Cn1ccc2c(-c3ccc(C(F)(F)F)cc3)cc3c(c21)C1CCC3O1 (stereo not given)	none (no result: Vc quorum ag, MazF activator)
CCCCOC(=O)CSc1n[nH]c(=O)[nH]c1=O	Autofluor counter 23897
CCOC(=O)CN1C(=O)S/C(=C/c2ccc(N3CCCCC3)o2)C1=O	none
